The whole screen tested about 31,000 sequences, of which about 1,400 (4.5%) were called active. This excerpt belongs to a sample that is enriched for actives. Unmarked numbers belong to inactive results.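 The calls were made as follows: active = median seed-adjusted z-score above 1 or below -1; inactive = the rest.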

Median seed-adjusted z-score data for 108 sequences are collected here from PubChem BioAssay AID1347426 (Functional Genomics Laboratory (NCATS/FGL), 2020).

The nature of this test: Novel Modifiers of Survival Motor Neuron (SMN) Protein: Gene Identification via Genome-wide siRNA Screen.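 Also: luminescence tracks full-length SMN protein made from the SMN2 reporter.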 As to conditions: HEK293T SMN2-luciferase reporter, siRNA knockdown, 72 h; actives lie on both sides. In outline:
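Genome-wide siRNA screen (10418 genes, 3 siRNAs each, 1 pmol per well) by reverse transfection in HEK293T cells stably carrying an SMN2-luciferase reporter; luminescence after 72 hours, normalized to negative-control siRNA, log10-transformed, MAD-scored.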
In general terms: Reporter assays use an easily measured gene product as a stand-in for the process of interest.
With GCAUUUUCCGCCUACCACATT against POLM, the median seed-adjusted z-score is -1.55 (active).

As to AGAACAACGUGAAGGCACATT against TNPO2, the median seed-adjusted z-score is 0.0785.

Take GGUGUAUGCUGAGGUGAAATT against EIF2C1: the median seed-adjusted z-score was 0.215.

With GCUUUCAGCUGAACGAACUTT against LTF, the median seed-adjusted z-score is 0.236.

Regarding GCAGAUAUCUGAUAGCCCUTT against PPA2, the median seed-adjusted z-score was -0.497.

Take GCAUAGGCCCAGUAACUUATT against SLC25A34: the median seed-adjusted z-score is -0.256.

For CAUCCAAGAUUAUAGUGGATT against PNLIP, the median seed-adjusted z-score was 0.385.

GCUGUGCUAUGGGAGUUAATT against ADH1A: the median seed-adjusted z-score is 0.624.

In the case of CGAUAUCAAGUGCACCAAATT against CAD, the median seed-adjusted z-score is 2.37 (active).

With GCUUUAACGUGUCUGUGCATT against SLC25A5, the median seed-adjusted z-score was -0.0501.

Consider UGAUCGCCUUGGUGAUUCATT against FOXH1, for which the median seed-adjusted z-score is 0.

In the case of GUCUCGAUGGAGCAAAGUATT against TCERG1, the median seed-adjusted z-score is 0.415.

For the sequence AGGGCACAUUCACCAGUGATT against GCG, the median seed-adjusted z-score was -1.18 (active).

For the sequence CCUCAUAUGUGGGACAGAATT against USP3, the median seed-adjusted z-score was -0.176.

GAUUCUACUGUCUUACUAATT against HIATL1: the median seed-adjusted z-score was 0.327.

Take GGCAACAACUGGAUCUGAATT against PIGZ: the median seed-adjusted z-score was 0.74.

Turning to GCAUCAGGGUCAUGGUUCATT against SCNN1D, the median seed-adjusted z-score is -1.8 (active).

On to GCAAGGGUCUCGGAUUAUATT against TMPRSS12, for which the median seed-adjusted z-score was 0.0961.

Regarding ACCUCGGACUGGUACAUGATT against SLC38A3, the median seed-adjusted z-score was -0.177.

Consider GGAACUGCUGCAUUAGAUATT against ITCH, for which the median seed-adjusted z-score is 0.199.

For the sequence GGGACCAUCCUGUUCUUCATT against KCNK12, the median seed-adjusted z-score was 1.04 (active).

As to CAGAAGUUCUCAGACCUAATT against ZNF721, the median seed-adjusted z-score was 0.404.

Take CAGCUGUACCGAUUAAGCATT against MEP1A: the median seed-adjusted z-score was 0.209.

GAGUCGAACUUUACUGUCUTT against MLL2: the median seed-adjusted z-score is -2.11 (active).

Turning to CCGUCGAAUUUGAAGGUGATT against SULF1, the median seed-adjusted z-score was -0.128.

For GAUCAGGAGUCCUUCAAUATT against RAB1A, the median seed-adjusted z-score was 0.395.

For the sequence AGACCUGCGUGGUGCACUATT against FKBP1A, the median seed-adjusted z-score was 0.113.

For the sequence AGUCCAAGGUGAUUACGCUTT against CPSF1, the median seed-adjusted z-score is 3.29 (active).

For CCACCUACAGAGUGUCCUATT against EMID2, the median seed-adjusted z-score was 0.0465.

For CGAAAAGUCUCACAGUGGATT against ZNF563, the median seed-adjusted z-score is 0.00283.

Regarding CCAACGAGCGAGCAGCUUATT against BARX1, the median seed-adjusted z-score was 1.63 (active).

On to GGACAUUGGACUAACCCAATT against EFHB, for which the median seed-adjusted z-score was 0.675.

As to GGAUCGACCCAACCUAUGUTT against XYLT2, the median seed-adjusted z-score was 0.148.

For GGAAACUCGUGGACUAUGATT against BIN2, the median seed-adjusted z-score is 0.205.

Regarding GCAGAGACCUACAAAAAGATT against RCN3, the median seed-adjusted z-score is -2.44 (active).

On to GAUGAGACUUUGACUAUAATT against FGD6, for which the median seed-adjusted z-score was 0.536.

For the sequence GGUCACCACCAAAUACGUUTT against B4GALNT2, the median seed-adjusted z-score is -0.174.

In the case of GGAGUGCAAAAGGAACGAATT against APIP, the median seed-adjusted z-score is -0.0945.

Regarding CCAAUGAUGUAUGAUCUAATT against UBE3A, the median seed-adjusted z-score was 0.0949.

On to CAAAAUACAGAGUUUCUUUTT against RILP, for which the median seed-adjusted z-score was 0.503.

With GCAUUUCCCAAGACGUGGATT against ZFYVE28, the median seed-adjusted z-score is 0.0678.

With GGAAGUACGUUCCAUACAATT against GALNT17, the median seed-adjusted z-score is 0.392.

As to GAGAACAUGUUGUUCCGCUTT against SSPO, the median seed-adjusted z-score was 0.397.

Consider GCAGUUCGAGAAGAACUUUTT against LMBR1, for which the median seed-adjusted z-score is 0.236.

For the sequence ACCGCUUCAUGUCUGCGUATT against SF3A2, the median seed-adjusted z-score is -1.7 (active).

For the sequence CGAAUCUCAUGUUCAGGAATT against LPA, the median seed-adjusted z-score was -0.321.

As for CCAAUACAGUGGACAGUUATT against EMR1, the median seed-adjusted z-score was 0.255.

CGACAUUGCCCUGCUCAAATT against ELA2B: the median seed-adjusted z-score was -0.154.

Turning to CAGGAAGUCUGACCAAUAATT against LPL, the median seed-adjusted z-score is 0.389.

Regarding GGAUCGGAUAAAUAACAGUTT against HEY2, the median seed-adjusted z-score is -0.0831.

For the sequence UACUGUCUCUAGUCUUUUUTT against SEC11B, the median seed-adjusted z-score is 1.04 (active).

On to GUGCUAACUCAAUUCCAUATT against SSBP3, for which the median seed-adjusted z-score was 0.00592.

With AGGCCUUGGUGGAACAUGUTT against PSAP, the median seed-adjusted z-score was 0.107.

In the case of GGAUAGAAUAUGUAACGGUTT against SUPT6H, the median seed-adjusted z-score was -2.54 (active).

Take GCUUUGUAGAAUUUGCAGATT against TRNAU1AP: the median seed-adjusted z-score was 0.52.

For the sequence CCCAGAAGAUUACCUUUGATT against NARG1L, the median seed-adjusted z-score is 0.0121.

For the sequence GGGUAGGUGAUAUCCAUAUTT against ZBTB5, the median seed-adjusted z-score was 0.314.

GAAUUGUUUUAGCUAACGATT against PGM2: the median seed-adjusted z-score was 0.355.

In the case of AACAGUAUCUUUCAGAAUATT against TMPRSS5, the median seed-adjusted z-score was 1.25 (active).

For the sequence GCGUUGACAGUGAUGCGUATT against SLC4A3, the median seed-adjusted z-score is -0.7.

Consider CACGAAAACUUACCCAGAATT against DGUOK, for which the median seed-adjusted z-score was 0.0168.

As to CCACGUGUCUAACACCAAUTT against KRT79, the median seed-adjusted z-score is 0.338.

With UCAACCCUCUGAUAGAAGATT against EID2, the median seed-adjusted z-score was -1.04 (active).

For the sequence UGAUAAGGAUAACAAGAGATT against CAMP, the median seed-adjusted z-score was -0.622.

In the case of CGAGUUUGAUGAAAGAGGATT against NT5E, the median seed-adjusted z-score is 0.199.

As to CGUGGAAGAUUUUCACAGATT against ZNF174, the median seed-adjusted z-score was 0.035.

As to CAGUGGAUAUCAAGCUUAATT against OPA1, the median seed-adjusted z-score is -0.182.

As for AGAACUUUGUGCACCGUGATT against ZAP70, the median seed-adjusted z-score is -0.674.

Turning to CCGUAUUUCUAGUUCCCUUTT against ZNF442, the median seed-adjusted z-score is 1.06 (active).

For GCAUGACCUCUGUAAGGGATT against ANK1, the median seed-adjusted z-score was -0.282.

GCUGCGAGCUCGAAACUUUTT against SEC14L4: the median seed-adjusted z-score is -0.714.

Regarding GCAUCAACUUUGUGCAUGATT against PLTP, the median seed-adjusted z-score was 1.09 (active).

With GCCGUGACAUGAUAGGCAUTT against DDX41, the median seed-adjusted z-score was -0.611.

Take CUAUUUCCCUGCCUUCGAATT against GSTA3: the median seed-adjusted z-score was 0.334.

AGGCAUUCCUCGGAAGUCATT against SMAD7: the median seed-adjusted z-score was -0.25.

GGAAGAAACCAUUACAAUATT against SNAPC3: the median seed-adjusted z-score is -1.72 (active).

For the sequence CUAUGACUGGAUUAGCGUATT against BEST2, the median seed-adjusted z-score was 0.415.

In the case of GCUGCUACUUUGAAGUCCATT against FGG, the median seed-adjusted z-score was -0.043.

On to AGAAGGUGACUCAAAGAAUTT against WFDC1, for which the median seed-adjusted z-score is 0.152.

AAGAGAUUUUUGUAACUGATT against BCL2L14: the median seed-adjusted z-score is -0.859.

With CGAUAGUGAGUAUAUCAGUTT against ZMYND8, the median seed-adjusted z-score was -0.065.

With CUAUGUACCGCUUCACUGATT against MMP9, the median seed-adjusted z-score was -1.15 (active).

Turning to CCUUGUUUAUCAUAAGGGATT against ZNF613, the median seed-adjusted z-score is -0.189.

On to GAGCAUCUUUGAUCGAGAATT against SPINK5, for which the median seed-adjusted z-score was 0.26.

For GGAAGAUCGAAAGUGCGAATT against GZMB, the median seed-adjusted z-score was -0.0378.

As for UCCCAGCACUUAUAGCCUATT against ANKRA2, the median seed-adjusted z-score is 1.26 (active).

In the case of GGCUUUGUCAGUUCCCAGATT against SPRR2B, the median seed-adjusted z-score was 0.388.

As to UGGGAAUGGUAGAAACAAATT against PPIL1, the median seed-adjusted z-score was 0.166.

With ACCUAGAAGUGAACUGUGATT against GP1BA, the median seed-adjusted z-score is 0.0803.

In the case of GGCUUUUACCCGCAUGUCATT against ZNF460, the median seed-adjusted z-score is -0.302.

For GGGACAUCCGAGAUCCUAATT against LAMB1, the median seed-adjusted z-score is 1.07 (active).

Consider GCAGCGACCUUUCAGAACATT against SALL1, for which the median seed-adjusted z-score was -0.526.

On to GGAAGAUUACAACCGAACATT against ARHGEF12, for which the median seed-adjusted z-score was 0.136.

Turning to GAAUGACCCUGUACCCUAUTT against TAF2, the median seed-adjusted z-score is -0.243.

Take GAGAUUGGGUGGAAGAGAATT against FOXD2: the median seed-adjusted z-score was -0.0853.

As for GAACCAGGAGAGAAUAGAATT against PDGFRL, the median seed-adjusted z-score was 0.0203.

As for CAAUGGAUCGGCUUCCUUATT against ADRA2B, the median seed-adjusted z-score is 0.00853.

As for CUACAUCAAGAAGACAUAUTT against ABHD2, the median seed-adjusted z-score is -1.21 (active).

Regarding AGACCUCGAUUUCACAGUATT against PRMT8, the median seed-adjusted z-score was 0.

With GGCGAAUUCCAUACCGUUATT against NEK2, the median seed-adjusted z-score was -0.276.

On to AGAUCUUCGCAAAUACUGUTT against KRT18, for which the median seed-adjusted z-score is 0.558.

On to CGGGAACUAUCCAAACAAUTT against DMBT1, for which the median seed-adjusted z-score is -0.131.

On to GGCCCAUAUUCAUCUGCUATT against STYX, for which the median seed-adjusted z-score was 0.694.

On to GCACUCUGAAGAUCGAAUATT against HNRNPL, for which the median seed-adjusted z-score was 1.04 (active).

With GAACAUCCGUGAGCAAGGATT against KCNJ8, the median seed-adjusted z-score is 0.329.

As to GCAAUGCCCUCUAUCAAUATT against IP6K1, the median seed-adjusted z-score was -0.317.

On to GAGAUGCGCAAAUUCACUCTT against IP6K2, for which the median seed-adjusted z-score is -0.193.

As for GCAUUAAUAACAUUACGUUTT against ZNF236, the median seed-adjusted z-score is 0.683.
